Among the data in PubChem BioAssay (NCI) are growth values, retold here.

About 83,000 compounds went through this panel and 20% of them were active in at least one assay; those are over-represented in the sample as a whole.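 Each cell line was grown in a 96-well plate and treated with one concentration of compound for 48 hours. Values below 10 were considered active.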 Unmarked numbers belong to inactive results. The source made the active and inactive calls.

What all share (test): NCI-60 one-dose screen, 48 h (100 = growth as untreated, 0 = no growth, -100 = all killed)
Holding throughout (conditions): 10 µM

Test [1] deals with SN12C renal.
In test [2] the test system is UO-31 renal.
Test [3] concerns TK-10 renal.
In test [4] the test system is ACHN renal.
In test [5] the test system is CAKI-1 renal.
The subject of test [6] is A498 renal.
For test [7], the system named is CCRF-CEM leukemia.
In test [8] the test system is MOLT-4 leukemia.
Test [9] concerns EKVX NSCLC.
In test [10] the test system is SR leukemia.

Regarding `CCN(CC)CCC(=O)Nc1cccc2c1C(=O)c1c(c(O)c3ccccc3c1O)C2=O`, the growth was 59.5% in test [1]; -68% (active) in test [2]; 95.6% in [3]; 21.6% in test [4]; 14% in test [5]; 71.4% in [6]. Further, the growth in test [7] was -3.1% (active); in test [8] it was 2.61% (active).

Turning to `C(CCCC1=NCCO1)CCCC1=NCCO1`, the growth in [1] is 102%; in [2], 90.9%; in [3] it was 110%; in test [4], 105%; in [5] it was 103%; in test [6], 101%. Moreover, the growth was 104% in [7] and 105% in test [8].

With `CC(=O)CSC(C)=O`, the growth was 100% in test [1]; 91.3% in [2]; 122% in test [3]; 97.8% in test [4]; 91.6% in test [5]; 99.1% in test [6]. For the same compound, the values for the growth in test [7] and in test [8] were 94.8% and 105%, respectively.

For the compound `Cc1cc(Nc2ccc(Cl)cc2)nc(NCCCNc2ccnc3cc(Cl)ccc23)n1`, the growth in [1] was -75.9% (active); in [2], -40.1% (active); in test [3], -74.7% (active); in test [4], -81.1% (active); in [5], -36.3% (active); in test [6], 12.7%. Also, the growth in [7] was -22.7% (active); in test [8], -47.7% (active).

As to `c1ccc2c(c1)oc1c3cccnc3ccc21`, the growth in [1] was 93.2%; in [2] it was 44.2%; in [3] it was 118%; in test [4], 87.9%; in test [5], 84.1%; in test [6], 87.2%. Further, the values for the growth in test [7] and in test [8] were 111% and 61.4%, respectively.

Regarding `COc1cc(Cl)cc(-c2nn(-c3cccc(NC(=O)Nc4cc(C(F)(F)F)cc(C(F)(F)F)c4)c3)cc2-c2ccncc2)c1`, the growth is 9.32% (active) in test [1]; -0.18% (active) in [2]; 30.3% in test [3]; 10.3% in test [4]; 8.99% (active) in test [5]; -21.6% (active) in test [6]. For the same compound, the growth is -22% (active) in test [7] and -24.6% (active) in test [8].

As for `CN(C)CCS(=O)(=O)CCN(C)C`, the growth was 97.2% in [1]; 113% in [2]; 103% in [3]; 107% in [4]; 112% in test [5]; 96% in [6]. Further, the growth in [7] was 102%; in test [8], 104%.

On to `COc1ccc2c(c1)[n+]([O-])c(C#N)c(NC(=O)c1ccco1)[n+]2[O-]`, for which the growth was 119% in test [9]; 110% in [1]; 112% in [3]; 95.1% in [4]; 96.5% in test [5]; 220% in test [7]. Moreover, the growth in test [8] was 93.3%; in test [10] it was 87.4%.

Take `CC1(C)OC2=C(CC1Br)C(=O)C(=O)c1ccccc12` (stereo not given): the growth in [9] was -40.1% (active); in test [1], -75.4% (active); in test [3] it was -22.6% (active); in [4] it was -91.7% (active); in test [5] it was -62.2% (active); in test [6], 101%. In addition, the growth was -23.1% (active) in test [7], -25.6% (active) in [8] and 15.9% in test [10].

With `O=C(O)CCCCSc1ncnc2nc[nH]c12`, the growth in [1] was 107%; in test [2], 70%; in test [3] it was 98%; in test [4] it was 102%; in test [5] it was 93.5%; in test [6], 132%. The growth in test [7] and in test [8] was 101% throughout.

For the compound `Nc1nc(N)c(NC(=O)CNc2ccc(C(=O)O)cc2)c(N)n1`, the growth in test [1] is 97.1%; in [2] it was 94.1%; in test [3] it was 108%; in test [4] it was 115%; in test [5], 91.5%; in test [6], 101%. Moreover, the growth in [7] is 98%; in test [8], 107%.

As for `CN(C)c1ccc(N=C2C=CC(=O)c3ccccc32)cc1`, the growth was 55.4% in test [1]; 48.8% in test [2]; 111% in test [3]; 79.5% in test [4]; 80.9% in [5]; 91.3% in [6]. Besides, the values for the growth in test [7] and in test [8] were 70.5% and 77.6%, respectively.

Consider `COc1ccc(Nc2cc(C)nc(NCCCNc3ccnc4cc(Cl)ccc34)n2)cc1`, for which the growth was 1.94% (active) in test [1]; -73.5% (active) in test [2]; -83.9% (active) in [3]; -93% (active) in test [4]; -69.6% (active) in [5]; -0.29% (active) in test [6]. Besides, the results for the growth in test [7] and in test [8] were -21.9% (active) and -35.1% (active), respectively.

Regarding `N#Cc1cc(-c2cc3ccccc3o2)oc1N`, the growth was -26.4% (active) in test [9]; 8.73% (active) in test [1]; 11.9% in [3]; 1.36% (active) in [4]; -10.4% (active) in [5]; -29.6% (active) in test [7]. Also, the growth in [8] was -12.4% (active); in [10], -23.5% (active).

Regarding `ClC(Cl)(Cl)c1nc2nccnc2[nH]1`, the growth in [1] was 98%; in test [2], 80.4%; in test [3] it was 119%; in test [4], 103%; in test [5], 87.2%; in test [6] it was 107%. Further, the figures for the growth in test [7] and in [8] were 96.7% and 104%, respectively.

Take `Cc1ccc(Nc2cc(C)nc(NCCCNc3ccnc4cc(Cl)ccc34)n2)cc1`: the growth was -81% (active) in [1]; -95% (active) in test [2]; -94.7% (active) in [3]; -98.2% (active) in [4]; -87.2% (active) in test [5]; -59.4% (active) in test [6]. The growth in test [7] is -27.8% (active); in test [8], -47.6% (active).

In the case of `CS(=O)(=O)Nc1ccc(Nc2c3ccccc3nc3cc([N+](=O)[O-])ccc23)cc1`, the growth in [1] is 20.3%; in [2] it was 16.6%; in test [3], 16%; in test [4] it was 12.6%; in test [5] it was 37.7%; in [6] it was 45.4%. Further, the values for the growth in test [7] and in test [8] were 2.39% (active) and 4.17% (active), respectively.

In the case of `NC(=O)CC1(c2ccccc2)CCCCC1`, the growth is 101% in test [1]; 93.1% in test [2]; 109% in [3]; 104% in test [4]; 96.8% in [5]; 102% in test [6]. Moreover, the results for the growth in test [7] and in test [8] were 98.9% and 94.2%, respectively.

`Cc1ccc(S(=O)(=O)OCCN(CCOS(=O)(=O)c2ccc(C)cc2)c2c[nH]c(=O)[nH]c2=O)cc1`: the growth in test [1] was 97.4%; in test [2], 82.8%; in test [3], 112%; in test [4], 99%; in test [5], 97.5%; in test [6], 117%. Further, the growth is 101% in test [7] and 104% in test [8].

As for `Clc1ccc2c(NCCCNc3nccc(Nc4ccc(Br)cc4)n3)ccnc2c1`, the growth in test [1] is -65.1% (active); in test [2], -72.3% (active); in [3] it was -90.4% (active); in test [4], -90.6% (active); in test [5] it was -80.4% (active); in test [6], 19.6%. For the same compound, the growth in [7] is -24.5% (active); in [8], -44.6% (active).

For the compound `NC(=S)N=Nc1c(O)c2ccccc2c2ccccc12`, the growth in test [1] is -88.7% (active); in test [2], 42.5%; in test [3], 116%; in test [4] it was 60.7%; in [5], 83.5%; in [6] it was 101%. Besides, the growth in [7] was 106%; in test [8], 100%.

Regarding `CCN1CCN(c2nc3ccccc3c3c(=O)c4ccccc4sc23)CC1`, the growth in test [9] was 59.1%; in test [1], 41.6%; in test [2], 29.8%; in test [4], 22.8%; in test [6], 37%; in test [7] it was 29.2%. For the same compound, the growth in [8] is 2.07% (active); in test [10], -11.8% (active).

In the case of `Cc1cs/c(=N\NC(=O)c2cc(-c3cc4ccccc4o3)nn2-c2ccccc2)n1-c1ccccc1`, the growth in test [9] is 72.4%; in test [1], 96.7%; in [3], 121%; in test [4], 88.7%; in test [5], 100%; in test [7] it was 75.7%. Moreover, the growth in [8] is 75%; in test [10], 76.9%.

`COc1ccc2c(c1)nc(N)c1c3cccnc3cn21`: the growth is 66.5% in test [9]; 42.3% in test [2]; 51.3% in test [3]; 37.8% in [4]; -15.7% (active) in test [5]; -9.56% (active) in [6]. The growth in test [7] is 22.7%; in [8] it was 30.9%; in test [10], 6.83% (active).

Regarding `N#Cc1ncc(-c2cc(F)c(F)c(F)c2)c(NC2CCCCCC2)n1`, the growth in [1] was 83.6%; in test [2], 89.4%; in test [3], 105%; in [4] it was 92.6%; in test [5], 92.9%; in test [6], 52.2%. The results for the growth in test [7] and in test [8] were 83.9% and 78.1%, respectively.

Regarding `Cc1cc(=O)[nH]c(N/N=C/c2ccccc2O)n1`, the growth was 86.2% in test [1]; 43.6% in test [2]; 97.3% in test [3]; 59.8% in test [4]; 82.3% in test [5]; 108% in test [6]. Besides, the results for the growth in test [7] and in test [8] were 35% and 67.3%, respectively.

As for `O=C1Nc2ccccc2C1=NC1CCCCC1`, the growth is 107% in test [1]; 55.5% in test [2]; 107% in test [3]; 97.9% in [4]; 79.3% in test [5]; 109% in test [6]. The growth in [7] was 108%; in test [8], 111%.

As to `O=C(N/N=C/c1cc2ccccc2c2ccccc12)c1cc(O)c(O)c(O)c1`, the growth was 69.8% in test [1]; 39.2% in test [2]; 69.2% in [3]; 47.2% in test [4]; 43.7% in test [5]; 106% in test [6]. Further, the growth was 11.3% in test [7] and 35.6% in test [8].

For the compound `Clc1nc(Cl)c2c(ncn2C/C=C\Cn2cnc3c(Cl)nc(Cl)nc32)n1`, the growth is -79.8% (active) in test [9]; -5.17% (active) in [1]; -97.2% (active) in test [3]; -100% (active) in test [4]; -100% (active) in test [5]; -81% (active) in [7]. For the same compound, in test [8], the growth is -59.4% (active).

Regarding `CC1(O)CCC2CC3OC3(C)CCC3OC3(C)CCC1C2(C)C` (stereo not given), the growth is 93.5% in [9]; 104% in [1]; 109% in [3]; 102% in test [4]; 100% in [5]; 267% in test [7]. In addition, the growth in test [8] is 104%; in test [10] it was 116%.

Turning to `O=C(CCCCC(=O)Nc1ccc2c(c1)/C(=C/c1ccc[nH]1)C(=O)N2)NO`, the growth in test [1] was 93.1%; in test [2] it was 83.6%; in test [3], 86%; in [4] it was 101%; in [5], 97.8%; in test [6], 50.8%. Further, the growth in test [7] was 32.4%; in test [8] it was 60.8%.

With `CC1(C)N=C(N)N=C(N)N1c1ccc(CCc2ccccc2)c(Cl)c1`, the growth is 18.9% in [1]; 87.9% in test [2]; 21% in test [3]; 28.7% in [4]; 53.2% in test [5]; 40.9% in test [6]. For the same compound, the figures for the growth in [7] and in test [8] were 19.8% and 20.2%, respectively.

As for `COc1ccc(C2=NN(C(=O)c3ccc(S(C)(=O)=O)cc3)C(c3ccc(OC)c(OC)c3)C2)c(OC)c1` (stereo not given), the growth in test [1] is 100%; in test [2], 74.9%; in test [3], 116%; in test [4], 102%; in test [5], 93.1%; in [6], 98.5%. Further, the growth in test [7] was 103%; in test [8], 92.2%.
